# Source: PubChem BioAssay AID686979 (National Center for Advancing Translational Sciences (NCATS), 2013)
# Values joined by “and” are separate entries in the source; they are usually repeats but may differ in a detail not shown here. Equal values may be shown once. Hit rate of the full screen: of about 420,000 compounds, about 50,000 (12%) were called active. About 26% were inconclusive and are not listed. The call rests on the fitted dose curve; in most records, active means well fitted inhibition curve with a large enough effect; inconclusive means small, poorly fitted or top-dose-only effect; inactive means flat fitted curve, though single readings scatter. Only a selection was taken, and actives are over-represented in it overall.
# Test: qHTS for Inhibitors of human tyrosyl-DNA phosphodiesterase 1 (TDP1): qHTS in cells in presence of CPT; further: nearly all actives have a fitted effect of over 55% in size
# Conditions: chicken DT40 Tdp1-/-;hTDP1 cells + 20 nM CPT, ATP luminescence, 48 h; series mostly up to 46.2 µM; activity change, negative = growth inhibition: at the top concentration
# From the text: Human tyrosyl-DNA phosphodiesterase 1 (TDP1) is a novel repair gene, and we propose to use it as a new target for anticancer drug development. TDP1 is not an essential protein, but under treatment with topoisomerase I poison (camptothecin: CPT), TDP1 works as a critical factor for cell survival. To directly identify novel TDP1 inhibitors active in a cellular environment, we have knocked-out the Tdp1 gene in chicken DT40 cells (Tdp1-/-) and generated a complemented counterpart cells that contains a stable transfection of the human TDP1 gene (Tdp1-/-;hTDP1 cells). For the primary screen, Tdp1-/-;hTDP1 cells will be exposed to small molecules in the presence or absence of CPT, and their growth kinetics will be evaluated after 48 hours by measuring ATP activity. […] The hit compounds will then be evaluated in the presence or absence of CPT using Tdp1-/- cells. […] In tertiary assays, biochemical gel-based assays will be used to assess whether the hit compounds specifically target TDP1. To this end, we have screened this cell line against the MLSMR in two primary screens. In one screen we add CPT and in the other we screen in the absence of CPT; this AID represents the screen where CPT was present. NIH Chemical Genomics Center [NCGC] NIH Molecular Libraries Probe Centers Network [MLPCN] MLPCN Grant: MH095538 Assay Submitter (PI): Yves Pommier, NCI
# DT40-hTDP1 cells with 20 nM Camptothecin (add 20 microL of 1 mM CPT stock in 1 L of cell culture medium) were dispensed at 400 cells/5microL/well in tissue culture treated 1536-well white wall/solid bottom assay plates (Greiner Bio-One North America, NC, U.S.A.) using a Multidrop Combi 8 channel dispenser (Thermo Fisher, Waltham, MA, USA). 23 nL compounds and controls were transferred using the pin tool (Kalypsys, San Diego, CA, USA) to the assay plates. The assay plates were then incubated at 37 masculineC for a minimum 48 hr. Three microL of Cell Titer Glo solution was added to the plates and incubated at RT in dark for 30 min. Luminescence was read using ViewLux (Perkin Elmer) with 1 sec exposure slow speed, high gain and 2x binning.
# On the % scale 0 is the no-effect control and ±100 the full control effect; potency means the concentration at half of the fitted maximal effect.
SMILES,"activity change, negative = growth inhibition",Potency
CCCNC(=O)COc1coc(CN2CCN(Cc3ccccc3)CC2)cc1=O,-4.86% (inactive),
CC(=O)c1ccc(NC(=O)C(C)OC(=O)c2ccc(NS(=O)(=O)c3ccc4[nH]c(=O)[nH]c4c3)cc2)cc1 (stereo unspecified),1.01% (inactive),
O=[N+]([O-])c1ccc(NC(=S)N2CCN(c3ccccn3)CC2)cc1,,16.4 µM (active)
Cc1ccc(-n2ncc3c(=O)n(-c4ccc(C)c(C)c4)c(-c4ccco4)nc32)cc1,,18.4 µM (active)
COc1cc(/C=C/c2ccc(/C=C/c3cc(OC)c(OC)c(OC)c3)cc2)cc(OC)c1OC,-24.1% (inactive),
CN(C(=O)COC(=O)c1cc(-c2ccco2)nc2ccccc12)C1CCS(=O)(=O)C1 (stereo unspecified),-5.97% (inactive),
COC(=O)C[C@H]1C=C[C@@H](NS(=O)(=O)c2ccc(C)cc2)[C@@H](CO)O1,13.9% (inactive),
COc1ccc(CCNC(=O)COC(=O)Cc2cc(OC)c(OC)c(OC)c2)cc1,-2.97% (inactive),
COc1ccccc1NC(=S)N1CCN(c2ccc(F)cc2)CC1,-1.31% (inactive),
NC(=O)C(=O)N/N=C/c1ccc([N+](=O)[O-])o1,,10.6 µM (active)
CCC(C(=O)NC1CCCCC1)N(C(=O)c1snc(C(N)=O)c1N)c1ccc(OC)cc1OC (stereo unspecified),-28.2% (inactive),
OCC1CCCN(c2nc3cc4c(cc3cc2CNCc2cccs2)OCO4)C1 (stereo unspecified),3.65% [at 9.04 µM] (inactive),
C[C@@H](C(=O)Nc1ccc2ccccc2c1)[C@@H]1C[C@@]1(C)[C@@H](NC(=O)c1cccnc1)c1ccccc1,-18.3% (inactive),
CCOC(=O)C1=C(CN2CCc3ccccc32)NC(=O)NC1c1cc(C)ccc1C (stereo unspecified),,17.8 µM (active)
CCN1/C(=C/c2ccc3ccc(C)cc3[n+]2CC)Sc2ccccc21,,2.06 µM (active)
NC(=O)C1=C[C@@H](c2csc3ccccc23)C[C@@H](OCc2ccc(CO)cc2)O1,,25.9 µM (active)
CCOc1ccc2oc(C(=O)N(CC)CC(=O)Nc3ccc(NC(C)=O)cc3)c(C)c2c1,0.608% (inactive),
C=CCNCCCCOc1ccccc1,-25.9% (inactive),
COCCN1CCN(C(=O)c2cc(COc3ccc(F)cc3Cl)on2)CC1,-26.5% (inactive),
CC(=O)c1nn(-c2ccccc2)c(=Nc2ccccc2)cc1C,-5.14% (inactive),
CN(CCC#N)c1ccc(C=O)cc1,-13.6% (inactive),
CC(=O)c1cccc(-c2cnc3c(NC=O)cc(-c4ccc(N(C)C)cc4)cn23)c1,,7.31 µM (active)
CC1=C/C(=N\OS(=O)(=O)c2ccccc2)C=CC1=O,,0.631 µM (active)

SMILES,"activity change, negative = growth inhibition",Potency
Cn1nccc1NC(=O)Nc1ccc(OC(F)(F)F)cc1,-27.1% (inactive),
CCOc1ccc(NC(=O)C(CC(C)C)N2Cc3ccccc3C2=O)cc1 (stereo unspecified),-20.7% (inactive),
CC(=O)Nc1cccc(-c2ccnc3c2CC(C)(C(=O)NCc2ccccc2)O3)c1 (stereo unspecified),,0.82 µM (active)
COC(=O)C1=C(Nc2ccc(OC)cc2)C=C(C)C(C(=O)OC)C1c1ccc(C)cc1 (stereo unspecified),,16.4 µM (active)
COc1ccc(CC(NC(C)=O)C(=O)N2CCN(C(=O)Nc3cccc(Cl)c3)CC2)cc1OC (stereo unspecified),-3% (inactive),
Cc1[nH]n(-c2ccc(Cl)cc2)c(=O)c1/C=N/n1c(C)nc2ccccc2c1=O,,20.6 µM (active)
CC1CN(C(=S)Nc2ccc(Br)cc2Cl)CC(C)O1 (stereo unspecified),-1.84% (inactive),
CCN1CN(Cc2ccccc2)CNC1=S,-9.4% (inactive),
Cc1nn(Cc2ccc(F)cc2)c(C)c1NC(=O)c1noc2c1CCc1ccccc1-2,,25.9 µM (active) and 4.61 µM (active)
Cc1ccc(COc2ccc(C(=O)NN)cc2)cc1,-28.6% (inactive),
CN(C(=O)c1ccccc1)c1nccnc1C#N,19.1% (inactive),
c1ccc2cc3[nH]c(CN4CCCCC4)nc3cc2c1,-8.01% (inactive),
O=C(O)c1cnn2c(C(F)(F)F)cc(-c3ccccc3)nc12,-7.77% (inactive),
O=C(CCS(=O)(=O)c1cc(Br)cc2c1N(C(=O)C1CC1)CC2)Nc1ccc(C(F)(F)F)cc1,-13.6% (inactive),
Cc1cc2c(cc1C)NC(c1ccccn1)C1=C(CC(C)(C)CC1=O)N2 (stereo unspecified),-14.7% (inactive),
CCC1CN(CCNC(=O)c2cccnc2C)Cc2cc(OC)ccc2O1 (stereo unspecified),21.1% [at 9.04 µM] (inactive),
COc1cc(C2/C(=C(\O)c3ccc4c(c3)CC(C)O4)C(=O)C(=O)N2c2nnc(C)s2)cc(OC)c1OC (stereo unspecified),-25.2% (inactive),
COc1cc(-c2noc(-c3ccc(N4CCCC4)c([N+](=O)[O-])c3)n2)cc(OC)c1OC,-2.73% (inactive),
COc1ccccc1CNCc1ccc(C(=O)O)s1,-5.35% (inactive),
COC(=O)c1ccc(NC(=O)CSc2nc(N)c(NC(=O)c3ccc(Br)o3)c(=O)[nH]2)cc1,1.82% (inactive),
Cc1ccc(Cl)cc1NC(=O)COC(=O)C1CCCCC1,8.46% (inactive),
C[n+]1cccc(C(=O)O)c1,-7.01% (inactive),
CN(CC(=O)Nc1ccc(S(=O)(=O)N2CCCC2)cc1)Cc1ccc(Cl)c(Cl)c1,-74.4% (inactive),

SMILES,"activity change, negative = growth inhibition",Potency
O=C(/C=C/[C@H]1O[C@@H](n2cnc3c(NC(=O)c4ccccc4)ncnc32)[C@H](O)[C@@H]1O)NCc1ccccc1,-25.5% (inactive),
O=C1c2ccccc2C(=O)C1C(=O)C1CC1,-101% (inactive),
Cc1ccc(-c2csc(-c3cc(C)on3)n2)cc1,4.19% (inactive),
CCCCCC1CC(COc2ccccc2)OC1=O (stereo unspecified),6.66% (inactive),
CCC1(CC)NC(=O)N(Cc2nc3ccccc3s2)C1=O,8.86% (inactive),
O=C(CN1CCN(S(=O)(=O)c2ccc(Cl)s2)CC1)N1CCCCC1,-25.8% (inactive),
COc1ccc(Cl)cc1NC(=O)CN1CCN(C(=O)N2CCOCC2)CC1,0.0115% (inactive),
COc1ccc(-c2cc(NC=O)c3ncc(-c4cccc(C(=O)N(C)C)c4)n3c2)c(OC)c1,,23.1 µM (active)
CCCS(=O)(=O)NC(=O)C1(C)CCCN(C(=O)c2ccnc(Cl)c2)C1 (stereo unspecified),-7.91% (inactive),
CCOc1ccc(C(=O)NCC(=O)N2CCCCCCC2)cc1OCC,4.15% (inactive),
Cc1ccccc1N1CC(C(=O)Nc2ccc3c(c2)OCO3)CC1=O (stereo unspecified),-10.8% (inactive),
CCC(=O)N1CCc2cc(Br)cc(S(=O)(=O)CCC(=O)NCc3ccccc3OC)c21,-2.41% (inactive),
O=C(NCc1ccc2c(c1)CCN2C(=O)c1ccccc1)Nc1cc(F)ccc1F,,16.4 µM (active)
O=C(CSc1nc2nccnc2c(=O)n1CCc1c[nH]c2ccccc12)Nc1ccccc1F,,10.3 µM (active)
COc1cc(CN2CCNC(=O)C2CC(=O)NCCc2ncccc2C)cc(OC)c1 (stereo unspecified),26.1% (inactive),
COc1ccccc1CN1CCNC(=O)C1CC(=O)N(C)CC1CCOCC1 (stereo unspecified),-8.06% (inactive),
Cc1c(C(=O)N2CCCC2)c(S(=O)(=O)NCC(C)c2ccccc2)c(C)n1C (stereo unspecified),-3.17% (inactive),
COc1ccc(N2CCN(Cc3ccc(Br)s3)CC2)cc1,-11.2% (inactive),
CCOc1ccc(NC(=O)CCNC(=O)c2ccc(Br)cc2)cc1,-9.36% (inactive),
CC(NC(=S)Nc1ccccc1)C(c1cccs1)N1CCOCC1 (stereo unspecified),-28.1% (inactive),
Cc1cc2nc(C(F)(F)F)cc(-c3cccs3)n2n1,-2.35% (inactive),
O=C(NCCc1ccccc1Cl)C1CCC(=O)N(CCCc2ccccc2)C1 (stereo unspecified),-29.6% (inactive),
Cn1c(=O)c2sccc2n2c(CCC(=O)NCc3ccccc3Cl)nnc12,-19% (inactive),

SMILES,"activity change, negative = growth inhibition",Potency
O=C(CC1Oc2ccccc2NC1=O)NCCCN1CCN(Cc2ccccc2)CC1 (stereo unspecified),12% (inactive),
COc1cc(NC(=O)CN(C)S(=O)(=O)c2ccc3nc(C)sc3c2)cc(OC)c1,4.15% (inactive),
O=C(Nc1ccccc1-c1ccccc1)c1ccccc1[N+](=O)[O-],-5.27% (inactive),
Cc1cccc([C@@H]2[C@@H]3C(=O)N(Cc4ccccc4)C(=O)[C@@H]3[C@]3(Cc4ccc(Cl)cc4)C(=O)N(c4cccc(Cl)c4)C(=O)N23)c1,9.53% (inactive),
COc1ccc(CN2CCCC(C(=O)N3CCCCC3)C2)cc1 (stereo unspecified),0.895% (inactive),
COc1ccccc1OCc1nnc(SCC(N)=O)n1-c1ccccc1,12.4% (inactive),
O=C(CN1C(=O)c2cccnc2Oc2ccc(Cl)cc21)NCCc1ccccc1,-25.7% (inactive),
Nc1ccn(C2CC(O)C(CO)O2)c(=O)n1 (stereo unspecified),-0.714% (inactive),
O=C(OCC(=O)N1CCCCCC1)c1cccc(Cl)c1Cl,-1.2% (inactive),
COCCC(=O)Nc1ccc2c(c1)CN(C(=O)CCOC)CC2,-9.78% (inactive),
COc1ccc2c(c1OC)C(=O)OC2Nc1nc(-c2ccccc2)cs1 (stereo unspecified),,2.31 µM (active)
CCc1cccc(C)c1NS(=O)(=O)c1cc(Br)cnc1N,10.5% (inactive),
O=C(Nc1ncccc1O)c1ccc(S(=O)(=O)N2CCCC2)cc1,,14.6 µM (active)
CS(=O)(=O)N1CCc2cc(C(=O)Nc3ccccc3Br)ccc21,1.75% (inactive),
OC[C@H]1O[C@@H](c2nc(-c3nc(-c4ccc(F)cc4)no3)cs2)[C@H](O)[C@@H](O)[C@H]1O,-1.35% (inactive),
CCOc1ccc(NC(=O)c2ccc(CSc3nnnn3C)cc2)cc1,-9.3% (inactive),
CCOc1ccc(NC(=O)CN(C)C(=O)c2cccc(S(=O)(=O)N3CCCC3)c2)cc1OCC,6.25% (inactive),
COCCN(C(=O)CCC(=O)Nc1nccs1)C(C(=O)NC(C)(C)C)c1ccc(Cl)cc1 (stereo unspecified),-4.68% (inactive),
COc1cc2nc(NCC(C)c3ccccc3)n3nc(-c4ccccc4)nc3c2cc1OC (stereo unspecified),,16.4 µM (active)
COC(=O)C1(C)NC(c2ccccc2OC)C2C(=O)N(c3ccccc3)C(=O)C21 (stereo unspecified),-4.8% (inactive),
COc1ccc(CCNC(=O)c2ccccc2-c2ccccc2C(=O)O)cc1OC,31.5% (inactive),
Cc1ccc(Cl)cc1N1CCN(S(=O)(=O)c2cc3[nH]c(=O)c(=O)[nH]c3cc2C)CC1,3.27% (inactive),
